The values that follow come from PubChem BioAssay (Tox21).

The nature of experiment [1]: qHTS assay to identify small molecule antagonists of the peroxisome proliferator-activated receptor gamma (PPARg) signaling pathway - cell viability counter screen (AID 743194). Further: nearly all actives have a fitted effect of over 55% in size. Further: potency means the concentration at half of the fitted maximal effect. The gist of the method: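 PPARg-UAS-bla HEK293H cells were plated, rested 5 h at 37 C, then treated with compounds plus rosiglitazone (50 nM final) for 17 h at 37 C; viability was then read by CellTiter-Glo luminescence after 30 min at room temperature.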
(In qHTS, concentration-response curves come from the screen itself.)

Experiment [2] is described as follows: qHTS assay to identify small molecule agonists of the peroxisome proliferator-activated receptor delta (PPARd) signaling pathway - cell viability counter screen (AID 743211). Further: nearly all actives have a fitted effect of over 55% in size. Further: potency means the concentration at half of the fitted maximal effect. In a few lines: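 Viability of GeneBLAzer PPARd UAS-bla HEK293H cells was assessed after 17 h compound incubation at 37C, using CellTiter-Glo reagent added after the reporter read and luminescence recorded 30 min later.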

A short description of experiment [3]: qHTS assay to identify small molecule antagonists of the peroxisome proliferator-activated receptor delta (PPARd) signaling pathway - cell viability counter screen (AID 743213). Further: nearly all actives have a fitted effect of over 50% in size. Further: potency means the concentration at half of the fitted maximal effect. In a few lines:
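Agonist-stimulated (L165041, 300 nM final) HEK293H PPARd UAS-bla cells are exposed to compounds for 17 h at 37 C, and ATP-based luminescence (CellTiter-Glo) from the same wells reports cytotoxicity.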

Experiment [4] is described as follows: qHTS assay to identify small molecule agonists of the farnesoid-X-receptor (FXR) signaling pathway - cell viability counter screen (AID 743218). Further: nearly all actives have a fitted effect of over 45% in size. Further: potency means the concentration at half of the fitted maximal effect. The gist of the method:
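Luminescence from CellTiter-Glo, read after 30 min at RT, reports viability of GeneBLAzer FXR-UAS-bla HEK 293T cells treated 16 h with compounds in the wells used for the beta-lactamase reporter.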

Experiment [5] concerns the target Vitamin D3 receptor (Homo sapiens) (UniProt P11473). The experiment in a line: qHTS assay to identify small molecule agonists of the vitamin D receptor (VDR) signaling pathway (AID 743222; calls by dose curve). The gist of the method:
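Beta-lactamase reporter readout (LiveBLAzer B/G FRET, 2 h RT) in VDR-bla cells after 16 h compound treatment at 37C, 5% CO2; cells pre-incubated 4 h before pin transfer of DMSO solutions.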

Experiment [6] has the same target. As to the kind of experiment: qHTS assay to identify small molecule antagonists of the vitamin D receptor (VDR) signaling pathway (AID 743223; active means well fitted inhibition curve with a large enough effect in the signal ratio in the repeat runs, not every such curve was filed as active; the % refers to the signal ratio; further: potency means the concentration at half of the fitted maximal effect). In a few lines:
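Fluorescence from LiveBLAzer B/G FRET substrate, read after 2 h at room temperature, reflects beta-lactamase reporter activity in VDR-bla cells treated 16 h at 37C with compounds and agonist 1alpha,25-dihydroxyvitamin D3 (3 nM final).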

Experiment [7] is described as follows: qHTS assay to identify small molecule that activate the aryl hydrocarbon receptor (AhR) signaling pathway - cell viability counter screen (AID 743086).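 Further: HepG2 liver cells carrying the AhR DRE luciferase reporter; series mostly up to about 70 µM; nearly all actives have a fitted effect of over 45% in size.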 The gist of the method: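 HepG2-AhR-luc (HG2L7.5c1) cells, 4000/well, were preincubated 5 h at 37C, exposed to compound in qHTS format for 24 hr at 37C, then given CellTiter-Fluor for 30 min; viability was read as fluorescence in the reporter wells.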

Experiment [8] in a line: qHTS assay for small molecule agonists of the antioxidant response element (ARE) signaling pathway (AID 743202; active means well fitted activation curve with a large enough effect in the signal ratio in the repeat runs, not every such curve was filed as active; the % refers to the signal ratio). The gist of the method: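 Following a 16 h, 37 C exposure of reporter HepG2 cells (ARE-driven beta-lactamase, 2,000 cells/well) to compounds, FRET substrate was applied for 2 h at room temperature and fluorescence intensity recorded.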
The nature of experiment [9]: qHTS assay for small molecule agonists of the antioxidant response element (ARE) signaling pathway - cell viability counter screen (AID 743203; calls by dose curve; further: nearly all actives have a fitted effect of over 55% in size; further: potency means the concentration at half of the fitted maximal effect). The gist of the method: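 Luminescence read-out (CellTiter-Glo, 30 min at room temperature) measured cell viability in the same wells as the ARE beta-lactamase reporter. HepG2 ARE-bla cells were treated with compounds for 16 hrs at 37C/5% CO2.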

The nature of experiment [10]: qHTS assay for small molecule activators of the heat shock response signaling pathway - cell viability counter screen (AID 743209). Further: nearly all actives have a fitted effect of over 50% in size. In a few lines:
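HSE-bla HeLa; 1500 cells/well; overnight 37 C, 5% CO2; compound 5 h 37 C; LiveBLAzer B/G substrate 2.5 h RT; CellTiter-Glo 30 min RT; luminescence.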

Experiment [11] has as its target Peroxisome proliferator-activated receptor delta (Homo sapiens) (UniProt Q03181). As to the kind of experiment: qHTS assay to identify small molecule agonists of the peroxisome proliferator-activated receptor delta (PPARd) signaling pathway (AID 743212; calls by dose curve). In a few lines:
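Beta-lactamase reporter read by fluorescence (LiveBLAzer B/G FRET, 2 h, room temperature). Test agents, in DMSO, incubated at 37 C with PPARd-bla HEK293H cells.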

For experiment [12] the target is unchanged. The experiment in a line: qHTS assay to identify small molecule antagonists of the peroxisome proliferator-activated receptor delta (PPARd) signaling pathway (AID 743215; active means well fitted inhibition curve with a large enough effect in the signal ratio in the repeat runs, not every such curve was filed as active; the % refers to the signal ratio; further: series mostly up to about 62 µM). The gist of the method:
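HEK293H GeneBLAzer PPARd UAS-bla reporter cells; cpd + L165041 300 nM final, 17 h 37 C; LiveBLAzer B/G FRET substrate 2 h RT; fluorescence intensity read-out. Antagonist mode.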

Experiment [13] can be described thus: qHTS assay to identify small molecule antagonists of the farnesoid-X-receptor (FXR) signaling pathway - cell viability counter screen (AID 743221; active means well fitted cell-killing curve with a large enough effect in the repeat runs, not every such curve was filed as active; further: nearly all actives have a fitted effect of over 50% in size; further: potency means the concentration at half of the fitted maximal effect). The gist of the method: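 Quantitative HTS of the Tox21 10K library run in parallel with the beta-lactamase reporter read. HEK 293T cells carrying a UAS-driven bla reporter got compound and 50 uM CDCA (final) for 16 h; ATP-based luminescence followed.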

Experiment [14] in a line: qHTS assay to identify small molecule agonists of the vitamin D receptor (VDR) signaling pathway - cell viability counter screen (AID 743224). Further: nearly all actives have a fitted effect of over 50% in size. Further: potency means the concentration at half of the fitted maximal effect. The gist of the method:
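Cytotoxicity counter screen: VDR-bla cells, 16 h compound exposure at 37C, 5% CO2; CellTiter-Glo luminescence, 30 min RT, same wells as bla read.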

Experiment [15] deals with Peroxisome proliferator-activated receptor gamma (Homo sapiens) (UniProt P37231). The experiment in a line: qHTS assay to identify small molecule antagonists of the peroxisome proliferator-activated receptor gamma (PPARg) signaling pathway (AID 743191; calls by dose curve; further: nearly all actives have a fitted effect of over 30% in size; further: potency means the concentration at half of the fitted maximal effect). In a few lines:
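GeneBLAzer PPARg UAS-bla HEK293H cells carrying a UAS-driven beta-lactamase reporter were plated at 3000 cells/well, preincubated 5 h at 37C, then given compound for 17 h at 37C; LiveBLAzer B/G FRET substrate was read after 1 h at room temperature.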

Experiment [16] in a line: qHTS assay for small molecule activators of the heat shock response signaling pathway (AID 743210; active means well fitted activation curve with a large enough effect in the signal ratio in the repeat runs, with a control signal flat, not every such curve was filed as active; the % refers to the signal ratio; further: series mostly up to about 63 µM). The gist of the method:
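Heat shock element–beta-lactamase HeLa reporter cells; qHTS with compounds for 5 h at 37 C; detection by FRET substrate fluorescence after 2.5 h at RT.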

The target in experiment [17] is Bile acid receptor (Homo sapiens) (UniProt Q96RI1). The experiment in a line: qHTS assay to identify small molecule agonists of the farnesoid-X-receptor (FXR) signaling pathway (AID 743220; active means well fitted activation curve with a large enough effect in the signal ratio in the repeat runs, not every such curve was filed as active; the % refers to the signal ratio). In a few lines:
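FXR-UAS-bla HEK 293T cells carrying a UAS-driven beta-lactamase reporter were plated for 5 h at 37C/5% CO2, then exposed to DMSO-dissolved Tox21 10K compounds for 16 h at 37C. A LiveBLAzer B/G FRET substrate was loaded for 2 h at room temperature before fluorescence reading.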

For experiment [18] the target is unchanged. The experiment in a line: qHTS assay to identify small molecule antagonists of the farnesoid-X-receptor (FXR) signaling pathway (AID 743217; active means well fitted inhibition curve with a large enough effect in the signal ratio in the repeat runs, not every such curve was filed as active; the % refers to the signal ratio). In a few lines: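 Read-out: beta-lactamase FRET fluorescence (LiveBLAzer B/G substrate, 2 h, room temperature) in GeneBLAzer FXR-UAS-bla HEK 293T cells. Compounds were co-dosed with 50 uM chenodeoxycholic acid (final) and incubated 16 h at 37 °C.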

Molecules are shown by their SMILES. Records with an inconclusive call do not appear. Activity calls are given as the source filed them. Unless noted, the call rests on the fitted dose curve; in most records, active means well fitted curve in the direction sought with a large enough effect in the repeat runs; inconclusive means weak or mixed curves; inactive means no such curve, though single readings can be large; an effect the other way counts as inactive or inconclusive.

Sequence of Peroxisome proliferator-activated receptor gamma (Homo sapiens) (P37231 whole entry, looked up): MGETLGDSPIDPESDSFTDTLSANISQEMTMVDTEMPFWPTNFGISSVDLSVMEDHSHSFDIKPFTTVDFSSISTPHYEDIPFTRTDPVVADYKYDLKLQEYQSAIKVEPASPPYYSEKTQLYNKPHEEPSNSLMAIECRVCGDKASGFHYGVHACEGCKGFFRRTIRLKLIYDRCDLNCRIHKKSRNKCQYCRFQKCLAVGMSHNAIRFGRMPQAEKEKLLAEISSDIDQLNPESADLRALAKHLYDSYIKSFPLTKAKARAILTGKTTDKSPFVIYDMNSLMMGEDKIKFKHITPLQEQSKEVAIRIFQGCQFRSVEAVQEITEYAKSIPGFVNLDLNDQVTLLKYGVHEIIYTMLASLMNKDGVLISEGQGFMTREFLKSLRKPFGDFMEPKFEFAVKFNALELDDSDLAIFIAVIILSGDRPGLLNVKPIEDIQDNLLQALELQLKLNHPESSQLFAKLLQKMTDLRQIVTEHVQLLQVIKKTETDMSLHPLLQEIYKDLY
Sequence of Vitamin D3 receptor (Homo sapiens) (P11473 whole entry, looked up): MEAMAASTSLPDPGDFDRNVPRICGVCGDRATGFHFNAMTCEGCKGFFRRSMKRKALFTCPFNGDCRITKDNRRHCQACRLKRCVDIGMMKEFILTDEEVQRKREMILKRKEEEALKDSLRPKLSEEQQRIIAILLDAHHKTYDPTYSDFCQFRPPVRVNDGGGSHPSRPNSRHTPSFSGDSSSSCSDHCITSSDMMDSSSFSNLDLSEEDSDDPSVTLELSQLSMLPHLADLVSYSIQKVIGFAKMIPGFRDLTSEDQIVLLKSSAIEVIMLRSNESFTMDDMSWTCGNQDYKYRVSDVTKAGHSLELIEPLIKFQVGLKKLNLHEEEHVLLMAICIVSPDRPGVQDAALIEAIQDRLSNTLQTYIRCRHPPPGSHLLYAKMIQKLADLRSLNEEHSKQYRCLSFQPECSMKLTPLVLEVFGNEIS
Sequence of Bile acid receptor (Homo sapiens) (Q96RI1 whole entry, looked up): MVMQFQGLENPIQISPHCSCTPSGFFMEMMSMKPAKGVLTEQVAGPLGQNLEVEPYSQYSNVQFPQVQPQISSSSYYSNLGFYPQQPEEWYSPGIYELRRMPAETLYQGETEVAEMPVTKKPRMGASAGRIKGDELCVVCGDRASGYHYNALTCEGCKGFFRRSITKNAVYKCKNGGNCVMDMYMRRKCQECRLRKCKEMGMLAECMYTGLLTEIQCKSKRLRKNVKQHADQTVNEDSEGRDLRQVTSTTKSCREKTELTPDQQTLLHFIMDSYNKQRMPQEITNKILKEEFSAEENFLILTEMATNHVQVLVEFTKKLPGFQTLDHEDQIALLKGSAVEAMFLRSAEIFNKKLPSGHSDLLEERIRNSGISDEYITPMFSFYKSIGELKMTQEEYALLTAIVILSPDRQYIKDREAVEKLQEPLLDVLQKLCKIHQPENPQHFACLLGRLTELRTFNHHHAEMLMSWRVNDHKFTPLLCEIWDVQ
Sequence of Peroxisome proliferator-activated receptor delta (Homo sapiens) (Q03181 whole entry, looked up): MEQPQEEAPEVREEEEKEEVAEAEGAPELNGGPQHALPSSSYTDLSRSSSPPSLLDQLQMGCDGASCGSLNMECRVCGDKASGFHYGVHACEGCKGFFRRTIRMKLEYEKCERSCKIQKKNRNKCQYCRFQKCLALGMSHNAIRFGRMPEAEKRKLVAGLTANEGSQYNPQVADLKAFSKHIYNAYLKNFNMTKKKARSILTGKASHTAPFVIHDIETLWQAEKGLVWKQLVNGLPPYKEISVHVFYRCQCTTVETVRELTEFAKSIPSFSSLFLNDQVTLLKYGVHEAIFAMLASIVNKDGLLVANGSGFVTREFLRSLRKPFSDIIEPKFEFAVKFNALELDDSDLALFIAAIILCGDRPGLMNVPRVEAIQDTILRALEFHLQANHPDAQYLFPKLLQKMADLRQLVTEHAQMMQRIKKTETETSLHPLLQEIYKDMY

In the case of `CN1C(=O)N(c2ccccc2Br)Cc2cnc(Nc3ccc4c(c3)OCC(CO)O4)nc21` (stereo not given), the Potency in experiment [1] is 49 µM (active); in experiment [2], 1.1 µM (active); in experiment [3], 11 µM (active); in experiment [6], 13.8 µM (active). The Potency result in experiment [4] and in [5] was “inactive” in each case.

In the case of `NNC(=O)CP(=O)(c1ccccc1)c1ccccc1`, the Potency entry in experiment [7], in experiment [1], in experiment [8], in [9], in experiment [10] and in experiment [2] was “inactive” throughout. In addition, the Potency result in experiment [11], in experiment [3], in experiment [12], in [4], in [13] and in experiment [14] was “inactive” throughout.

Take `CCOC(C)=O`: the Potency result in experiment [7], in experiment [15], in [1], in experiment [8], in experiment [9] and in [10] was “inactive” throughout. Further, the Potency result in experiment [16], in [2], in experiment [11], in experiment [12], in [4] and in [13] was “inactive” each time. In addition, the Potency entry in experiment [5], in experiment [6] and in [14] was “inactive” throughout.

Take `COC(=O)[C@H]1[C@H]2C[C@@H]3c4[nH]c5cc(OC)ccc5c4CCN3C[C@H]2C[C@@H](OC(=O)/C=C/c2ccc(O)c(OC)c2)[C@@H]1OC`: the Potency in experiment [15] was 6.68 µM (active); in [2], 8.41 µM (active); in experiment [3] it was 10.6 µM (active); in [4], 8.41 µM (active); in experiment [13], 18.8 µM (active). The Potency entry in experiment [9], in experiment [10] and in experiment [17] was “inactive” in each case.

`CC(=O)N/N=C/c1ccc([N+](=O)[O-])o1`: the Potency result in experiment [1], in experiment [9], in [2], in [11], in experiment [3] and in experiment [12] was “inactive” throughout. Also, the Potency entry in experiment [4], in [13], in [5] and in experiment [14] was “inactive” in each case.

Consider `OCCN1CCN(CCCN2c3ccccc3Sc3ccc(Cl)cc32)CC1`, for which the Potency in experiment [9] was 29.8 µM (active); in experiment [2], 29.8 µM (active); in experiment [4], 26.6 µM (active); in experiment [13] it was 26.6 µM (active). The Potency result in experiment [10], in experiment [11], in experiment [17] and in [14] was “inactive” each time.

`CS(=O)(=O)c1ccc(-c2cn3ccccc3n2)cc1`: the Potency result in experiment [1], in experiment [11], in [12], in [4], in experiment [13] and in [6] was “inactive” in each case. Further, the Potency in experiment [2] and in experiment [14] was 29.8 µM (active) in each case.

With `CC(CC1c2ccccc2CCc2ccccc21)CN(C)C` (stereo not given), the Potency entry in experiment [9], in experiment [12], in experiment [18], in experiment [4], in [17] and in experiment [13] was “inactive” throughout. In addition, the Potency result in [14] was “inactive”.

Take `OC1(c2ccccc2)CCNCC1`: the Potency entry in experiment [15], in experiment [1], in experiment [9], in [10], in experiment [16] and in experiment [2] was “inactive” in each case. Moreover, the Potency result in [3], in [4], in experiment [13], in experiment [5], in experiment [6] and in experiment [14] was “inactive” throughout.

Turning to `CNC(=O)c1cnn(-c2nc(N)c3ncn([C@@H]4O[C@H](CO)[C@@H](O)[C@H]4O)c3n2)c1`, the Potency entry in [1], in [9], in [10], in experiment [2], in experiment [3] and in [4] was “inactive” throughout. Moreover, the Potency result in experiment [13], in experiment [5] and in experiment [14] was “inactive” throughout.

For `CCCCN1CCCC1C(=O)Nc1c(C)cc(C)cc1C` (stereo not given), the Potency entry in experiment [7], in experiment [1], in [8], in experiment [9], in experiment [10] and in experiment [2] was “inactive” each time. Besides, the Potency entry in experiment [4], in experiment [13], in [5] and in experiment [6] was “inactive” each time.
